The list is not random: actives were taken first. Their share in the collection is about 7.4%.
NPC1 promoter act – qHTS Assay for NPC1 Promoter Activators | AID 485313, 2010 | Potency, µM (titrated, usually from 9.22 µM), most hits filed as activators | Huh7 NPC1 promoter luciferase reporter, 24 h | actives 2.4% (n = 320,000); also: nearly all actives have a fitted effect of over 60% in size
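Cells: Huh7 expressing luciferase under the NPC1 promoter, 1500/well. Seeded 2 h, compound added, incubated 24 h at 37 °C. Luciferase reagent, 10 min ambient, then luminescence.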
Rab9 promoter act – qHTS Assay for Rab9 Promoter Activators; Huh7 Rab9 promoter-luciferase reporter, luminescence, 24 h; Potency, µM (titrated, usually from 9.22 µM), usual class: activators; AID 485297, 2010; actives 2.8% (n = 320,000); also: nearly all actives have a fitted effect of over 60% in size
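Luminescence read-out: Huh7 cells stably expressing Rab9-luciferase, treated 24 h with compound at 37 °C, then lysed with luciferase reagent for 10 min at ambient before reading.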
ELG1 genotoxic – qHTS screen for small molecules that induce genotoxicity in human embryonic kidney (HEK293T) cells expressing luciferase-tagged ELG1. HEK293T ELG1-luciferase reporter, luminescence, 16 h. Potency, µM (series often up to 46 µM), actives largely listed as activators. actives 1.3% (n = 330,000); also: nearly all actives have a fitted effect of over 60% in size
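HEK293T cells expressing luciferase-tagged ELG1 were exposed to compound or DMSO vehicle for 16 hr at 37 °C and 5% CO2. Luciferase activity was then measured with ONE-Glo after 30 min at room temperature.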
SMN2 splice up – qHTS Assay for Enhancers of SMN2 Splice Variant Expression; Potency, µM (highest dose often 46.1 µM), most hits filed as activators; HEK293 SMN2-luciferase splicing reporter, luminescence, 30-36 h; actives 2.8% (n = 210,000); also: nearly all actives have a fitted effect of over 55% in size
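HEK293 cells carry an SMN2 minigene-luciferase reporter in which exon 7 inclusion puts luciferase in frame. Cells were seeded at 2000 cells/well, attached for 10-12 hours, then exposed to compounds for 30-36 hours at 37C before ONE-Glo luminescence.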
FLuc counter – qHTS profiling assay for firefly luciferase inhibitor/activator using purifed enzyme and Km concentrations of substrates (counterscreen for miR-21 project); Luciferin 4-monooxygenase (Photinus pyralis), P08659; Potency, µM (series often up to 57.5 µM), actives largely listed as inhibitors; purified FLuc, Km substrates, luminescence inhibition; actives 6.9% (n = 360,000); also: nearly all actives have a fitted effect of over 55% in size
Target sequence (P08659 whole entry, looked up): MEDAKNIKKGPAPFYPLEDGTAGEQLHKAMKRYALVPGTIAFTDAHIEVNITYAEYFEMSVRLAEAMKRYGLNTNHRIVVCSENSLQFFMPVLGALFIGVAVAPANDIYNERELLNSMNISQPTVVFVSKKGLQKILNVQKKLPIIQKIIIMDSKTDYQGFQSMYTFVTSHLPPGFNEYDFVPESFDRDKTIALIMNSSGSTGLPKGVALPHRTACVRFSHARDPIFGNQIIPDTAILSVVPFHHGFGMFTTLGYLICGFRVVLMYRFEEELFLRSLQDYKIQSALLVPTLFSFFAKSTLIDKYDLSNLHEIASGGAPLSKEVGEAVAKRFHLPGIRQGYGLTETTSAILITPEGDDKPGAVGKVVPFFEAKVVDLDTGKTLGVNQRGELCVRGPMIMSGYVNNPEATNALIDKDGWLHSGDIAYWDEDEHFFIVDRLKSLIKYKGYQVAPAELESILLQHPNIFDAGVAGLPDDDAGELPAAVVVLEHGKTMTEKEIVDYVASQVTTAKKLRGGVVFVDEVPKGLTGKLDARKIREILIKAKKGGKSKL
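Biochemical qHTS of compounds, final roughly 60 µM downward over six points, against 10 nM purified firefly luciferase using Km concentrations of substrates (10 uM D-luciferin, 10 uM ATP) in Tris acetate pH 7.5 buffer; luminescence output.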
Luc counter – Counterscreen for Luciferase (Kinase-Glo TM) Inhibition; Potency, µM (top dose mostly 38.3 µM), hits mostly inhibitors; actives 0.28% (n = 200,000); Luciferin 4-monooxygenase (Photuris pensylvanica), Q27757; Kinase-Glo luciferase, ATP luminescence, 8 min; also: nearly all actives have a fitted effect of over 60% in size
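Kinase-Glo luciferase light output from ATP and luciferin was measured with 10 uM ATP, within the enzyme's linear range. Buffer: 50 mM imidazole pH 7.2, 50 mM KCl, 7 mM MgCl2, 0.01% Tween 20, 0.05% BSA; luminescence read after 8 min at ambient temperature.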
Hits are given with their value; i = inactive; ? = inconclusive; nt = no result given; [ ] = dose if it differs, or a comment. Calls follow the shape of the dose curve; as a rule, active = well fitted curve in the direction sought with a large enough effect; inconclusive = small, poorly fitted or top-dose-only effect, or another doubt; inactive = no such curve, though single readings can be large; an effect the other way counts as inactive or inconclusive.

SMILES	NPC1 promoter act	Rab9 promoter act	ELG1 genotoxic	SMN2 splice up	FLuc counter	Luc counter
CCOC(=O)c1ccc(-c2ccc(/C=N/NC(=O)CN(c3ccccc3Br)S(C)(=O)=O)o2)cc1	?	?	i	11µM	i	i
CCN(CC)S(=O)(=O)c1cc(C(=O)Nc2ccccc2C(=O)O)ccc1OC	i	i	i	i	6µM	i
COc1ccc(S(=O)(=O)NCCc2sc(C)nc2C)cc1F	nt	nt	nt	nt	i	nt
CS(=O)(=O)N(CC(=O)Nc1ccc2c(c1)OCO2)c1ccc(Cl)cc1	i	i	i	i	?	i
O=[N+]([O-])c1ccc(N/N=C/c2cn(-c3ccccc3)nc2-c2ccccc2)cc1	i	i	?	i	2.69µM	?
CCCCOc1ccc(Cn2c(=O)sc3ccccc32)cc1OC	nt	nt	nt	i	i	nt
CCn1c(C)nc2cc(C(=O)NNC(=S)Nc3ccccc3)ccc21	0.45µM	0.79µM	10µM	i	12µM	i
O=C(NCc1cccnc1)c1ccc(-c2cc(Cl)ccc2Cl)o1	i	i	i	nt	i	i
COc1cc(C(=O)Nc2ccc(O)cc2C(=O)O)ccc1OC(C)=O	i	i	i	nt	12µM	nt
O=C(Nc1nc(-c2ccc3c(c2)Cc2ccccc2-3)cs1)c1ccccc1	i	i	i	i	i	i
CSC(=S)N/N=C/c1ccccc1	i	i	i	i	15µM	i
O=C(NC1CCCCCCC1)c1ccccc1O	4µM	3.5µM	i	i	15µM	i
Cc1ccc(CO/N=C/C2=C(Cl)c3ccccc3CC2)cc1	nt	nt	nt	i	i	i
CCSc1ncc(Cl)c(C(=O)Nc2ccc(S(=O)(=O)Nc3nccc(C)n3)cc2)n1	nt	nt	nt	i	i	nt
CN(C)S(=O)(=O)c1cccc(C(=O)NCCc2ccccc2)c1	0.79µM	1.4µM	i	11µM	7.6µM	i
NC(=O)C1=C[C@H](C2CCCCC2)C[C@H](OCc2ccc(CO)cc2)O1	2.5µM	3.2µM	2.9µM	nt	11µM	nt
COc1ccc(-n2nnc3c(SCC(=O)Nc4ccc5c(c4)OCCO5)ncnc32)cc1	i	i	i	i	7.57µM	i
c1nc(Nc2ccc(N3CCOCC3)cc2)c2ccsc2n1	3.16µM	?	i	nt	16.9µM	nt
N#Cc1ccccc1-c1csc(N2CCC(C(N)=O)CC2)n1	nt	nt	nt	nt	i	nt
O=C(/C=C/c1ccc(NC(=O)c2ccccc2-c2ccccc2C(=O)O)cc1)c1ccccc1	i	i	i	nt	19µM	nt
O=[N+]([O-])c1cccc(N=Cc2sc3ccccc3c2O)c1	i	?	?	i	?	i
O=C(c1cc(COc2c(F)cccc2F)on1)N1CCCCCC1	?	2.82µM	?	nt	?	nt
Cc1cc2nnc(SCc3ccc(F)cc3)n2c2ccccc12	nt	nt	nt	i	i	nt
COc1ccccc1-c1nc2c(c(SCc3cc(C)ccc3C)n1)Cc1c(CO)cnc(C)c1O2	nt	nt	nt	nt	i	nt
COc1cccc(C(=O)Nc2ccc3[nH]ncc3c2)c1	2.8µM	3.5µM	?	nt	11µM	nt
SMILES	NPC1 promoter act	Rab9 promoter act	ELG1 genotoxic	SMN2 splice up	FLuc counter	Luc counter
Cc1ccc(NC(=O)COc2ccc(-c3nn(C)c(=O)c4ccccc34)cc2)c(C)c1	nt	nt	nt	i	i	nt
Cc1ccc(C)c(N)c1	i	i	i	i	i	nt
COc1ccc(OCC2c3cc(OC)c(OC)cc3CCN2C(=O)COc2ccc(Cl)cc2Cl)cc1 (stereo not given)	nt	nt	nt	nt	i	nt
c1ccc(-c2csc(NNC3=NCCCCC3)n2)cc1	i	i	?	i	15.1µM	i
Cc1ccc(-c2cc(C(=O)N3CCOCC3)no2)cc1	0.32µM	0.32µM	?	nt	0.54µM	nt
Cc1cc(C)n(C(C)CC(=O)Nc2cccc(C#N)c2)n1 (stereo not given)	nt	nt	nt	nt	i	nt
COc1ccc(NC(=O)Nc2ccc(Br)cn2)cc1OC	i	i	i	i	?	i
O=C(Nc1cccc(O)c1)c1c(O)c2ccccc2[nH]c1=O	?	?	?	nt	3.8µM	nt
COc1cc(OC)cc(C(=O)Nc2cc(-c3nc4ccccc4s3)ccc2OC)c1	nt	nt	nt	i	?	nt
CCOc1ccccc1NC(=O)Cn1c(=O)n(C(C)C)c(=O)c2oc3ccccc3c21	nt	nt	nt	nt	i	nt
COc1ccc(Nc2cc(C(=O)N3CCc4ccccc4C3)c3ccccc3n2)c(OC)c1	i	i	i	i	15µM	i
C[C@H]1Cc2c(COc3ccccc3)nc3c(c2CO1)CN(C(=O)c1cc(I)ccc1F)CC3	nt	nt	nt	i[9.22 µM]	nt	i[7.66 µM]
Cc1ccc(-c2noc(COC(=O)c3ccco3)n2)cc1	i	i	i	nt	9.53µM	nt
O=C(NCCc1ccccc1Cl)c1ccc2c(c1)nc1n2CCOC1	nt	nt	nt	nt	4.78µM	nt
O=C(Nc1ccccc1C(=O)N1CCOCC1)c1noc2c1CCCC2	i	i	i	i	i	i
COc1cccc(-c2cnc(NCc3ccccc3Cl)n2C)c1	nt	nt	nt	i	?	nt
Cc1ccccc1NC(=O)/C(C#N)=C\c1cc(C)n(-c2ccc(C(=O)O)cc2)c1C	i	i	i	nt	i	nt
COc1ccc(CCNC(=O)CSc2nc3ccccc3nc2Cc2ccc(Cl)cc2)cc1OC	nt	nt	nt	nt	i	nt
O=C(Nc1ccc2oc(=O)c(C(=O)O)cc2c1)Oc1ccccc1	nt	nt	nt	i[9.22 µM]	nt	i[7.66 µM]
CN(C)/C=C(\C#N)C(=O)Nc1ccc(F)c(Cl)c1	3.5µM	3.2µM	?	nt	?	nt
COc1ccc(-c2cc(C(=O)Nc3sc4c(c3C#N)CCCC4)c3ccccc3n2)cc1	i	i	i	i	15µM	i
COc1cc(/C=C2/SC(=S)N(C)C2=O)ccc1OC(=O)c1ccco1	i	i	i	i	i	i
O=c1c2cc(-c3ccccc3)sc2nc2n1N=C(c1ccccc1)CS2	2µM	1.8µM	i	nt	1.9µM	nt
CCCNC(=O)c1ccc2c(c1)N=C(C)c1c(C)ccc(C)c1S2	nt	nt	nt	4µM	?	nt
COc1cccc(C(=O)Nc2ccc(N(C)C)cc2)c1OC	2.8µM	1.4µM	?	11µM	5.4µM	i
CCCNC(=O)Cn1nc(C)c2c(C)n(-c3ccccc3)nc2c1=O	nt	nt	nt	nt	i	nt
O=C(Cc1ccc(F)cc1)NCc1ccc2c(c1)CCN2C(=O)c1ccc(F)cc1	nt	nt	nt	nt	i	nt
Cc1ccc(C(=O)NC(=S)Nc2ccccc2C(F)(F)F)cc1	i	i	i	nt	?	nt
Clc1ccc(-c2nnc(NC3=NCCCCC3)o2)cc1	0.35µM	0.32µM	?	?	0.43µM	i
CCOC(=O)COc1ccc(C)cc1C(=O)c1ccn2nc(-c3ccc(C)cc3)cc2n1	nt	nt	nt	i	i	nt

Source: PubChem BioAssay
